From paper PMC4336329 (PLoS ONE, 2015)
In all, about 310,000 compounds went through this assay and about 14,000 (4.5%) showed an effect of 50% or more. The effect is printed as a negative number. For the sample, strong results were picked, then their nearest neighbours and some compounds at random.

Target: human ether-à-go-go-related gene (hERG) potassium channel (human, UniProt Q12809)
Test: primary screen, population patch clamp on CHO cells stably expressing hERG; higher = less effect of the substance
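Note: peak tail current of the secondary pulse compared with the same well before compound.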

human ether-à-go-go-related gene (hERG) potassium channel, sequence (Q12809 whole entry, looked up): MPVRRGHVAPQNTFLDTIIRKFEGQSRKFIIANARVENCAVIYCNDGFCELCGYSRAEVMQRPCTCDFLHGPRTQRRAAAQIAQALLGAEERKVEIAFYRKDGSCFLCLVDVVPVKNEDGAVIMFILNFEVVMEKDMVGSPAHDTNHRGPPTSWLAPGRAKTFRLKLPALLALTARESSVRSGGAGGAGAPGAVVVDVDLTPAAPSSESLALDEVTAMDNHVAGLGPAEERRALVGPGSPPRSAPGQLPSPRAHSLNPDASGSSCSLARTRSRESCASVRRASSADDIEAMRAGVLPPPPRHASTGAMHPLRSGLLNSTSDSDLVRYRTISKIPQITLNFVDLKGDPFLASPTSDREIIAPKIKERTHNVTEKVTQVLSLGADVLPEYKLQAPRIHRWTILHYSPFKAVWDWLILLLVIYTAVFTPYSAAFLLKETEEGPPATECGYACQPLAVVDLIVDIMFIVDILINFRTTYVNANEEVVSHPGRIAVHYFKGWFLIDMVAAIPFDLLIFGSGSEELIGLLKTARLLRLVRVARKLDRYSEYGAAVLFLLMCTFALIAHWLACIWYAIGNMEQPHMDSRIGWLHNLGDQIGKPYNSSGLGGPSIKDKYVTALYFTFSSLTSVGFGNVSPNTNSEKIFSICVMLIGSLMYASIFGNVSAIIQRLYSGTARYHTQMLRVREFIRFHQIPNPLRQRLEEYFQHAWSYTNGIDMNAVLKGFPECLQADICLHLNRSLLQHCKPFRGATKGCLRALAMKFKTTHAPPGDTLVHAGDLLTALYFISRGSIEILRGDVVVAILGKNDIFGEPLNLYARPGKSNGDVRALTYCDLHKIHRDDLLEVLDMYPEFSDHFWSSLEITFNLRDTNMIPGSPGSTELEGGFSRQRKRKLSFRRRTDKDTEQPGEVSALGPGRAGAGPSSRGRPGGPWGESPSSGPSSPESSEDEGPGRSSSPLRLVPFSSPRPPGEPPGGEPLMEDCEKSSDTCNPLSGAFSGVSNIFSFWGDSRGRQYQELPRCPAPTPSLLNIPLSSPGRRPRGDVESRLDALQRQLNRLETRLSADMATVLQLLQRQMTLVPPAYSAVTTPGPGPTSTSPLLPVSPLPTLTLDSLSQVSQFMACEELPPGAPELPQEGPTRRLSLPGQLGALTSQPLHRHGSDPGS

Row | Compound | hERG current change (%, negative = inhibition) at 10uM [%]
1 | O=C(O)Cc1ccc(NC(=O)C2CC=CCC2C(=O)O)cc1 (stereo not drawn) | 23.7
2 | O=C(CSc1nnc(COc2ccccc2Cl)o1)NC(=O)NCc1ccco1 | -8.18
3 | O=CN1CCN(C(C(=O)NC2CCCC2)c2ccc(Cl)cc2)CC1 (stereo not drawn) | -14.8
4 | CC1(C)OC(=O)N(c2ccccc2)C12C=Cc1cc(Br)ccc1O2 (stereo not drawn) | -14.4
5 | CCC(NC(=O)c1ccc([N+](=O)[O-])cc1[N+](=O)[O-])c1ccccc1 (stereo not drawn) | -56
6 | CC(=O)N1c2ccccc2NC2=C(C(=O)CCC2)C1c1cccnc1 (stereo not drawn) | 4.51
7 | CC(C)=CCc1c(-c2ccc(O)cc2O)oc2c3c(cc(O)c2c1=O)OC(C)(C)C=C3 | 17.6
8 | CCN1CCN(c2ccc(NC(=O)c3cccc(F)c3)cc2Cl)CC1 | -75.2
9 | COc1ccc(C(=O)C2CCCN(C(=O)CCc3ccccn3)C2)c(C)c1 (stereo not drawn) | -14.7
10 | COC(=O)c1cc(C(=O)NNC(=O)c2ccc3c(c2)OCO3)cc([N+](=O)[O-])c1 | -7.98
11 | O=C(c1cccc(N2C(=O)C3CC=CCC3C2=O)c1)N1CCCCCC1 (stereo not drawn) | -3.26
12 | COc1cccc(C(C(=O)NC2CCCC2)N(Cc2cccnc2)C(=O)Cc2cccs2)c1 (stereo not drawn) | -5.67
13 | COc1ccccc1-n1c(=O)c2c3c(sc2n2c(SC(C)C)nnc12)CCC3 | -4.22
14 | COc1ccc(OC)c(C(=O)NC(CC(N)=O)c2ccc(NCCN3CCCC3)c([N+](=O)[O-])c2)c1 (stereo not drawn) | 8.75
15 | CCN(CC)C(=O)NC1CC2CCCC(C1)N2Cc1ccccc1 (stereo not drawn) | -6.25
16 | Cc1cccc(N2CCN(C(=O)COc3cccc4c3OC(C)(C)C4)CC2)c1C | -2.16
17 | CC(C)Oc1cccc(-c2nnc(SCC(=O)Nc3ccc4c(c3)OCCO4)n2N)c1 | -8.81
18 | CN1CCN(Cc2nnc(-c3ccccc3)o2)CC1 | 22.7
19 | O=C(COc1ccc2c3c(c(=O)oc2c1)CCC3)N1CCN(c2ccccc2)CC1 | -12.6
20 | COc1cc(OC)cc(C(=O)NNC(=S)NC(=O)c2cccnc2)c1 | 14.4
21 | CCC(=O)Nc1ccc(NC(=O)c2cccc3c(Br)cccc23)cc1 | 3.96
22 | OCCC1CN(CCCn2cccn2)CCN1Cc1ccccc1 (stereo not drawn) | -8.62

Row | Compound | hERG current change (%, negative = inhibition) at 10uM [%]
23 | NC(=O)c1ccccc1OCC(=O)N1CCCc2ccccc21 | 14.5
24 | Cc1ccc(CC(=O)O/N=C(\N)Cc2ccc([N+](=O)[O-])cc2)cc1 | 0.827
25 | Cc1ccc(NC(=S)N2CCCC2)cc1Cl | 11.5
26 | CC(C)(C)c1ccc(OCCCN2CCCC2)cc1 | -56.4
27 | CCCCn1c(SCc2ccccn2)nc2c1c(=O)n(C)c(=O)n2C | -8.02
28 | CC[n+]1c(/C=C/C=C/N(C(C)=O)c2ccccc2)sc2ccccc21.[I-] | -69.8
29 | COC(=O)c1cc2occc2n1Cc1ccc(Cl)cc1 | 9.68
30 | COc1ccc(S(=O)(=O)Oc2ccc(C(=S)N3CCOCC3)cc2OC)cc1 | -0.365
31 | COc1ccc(N2CCN(C(=O)CSc3nnnn3C3CC3)CC2)cc1 | -13.6
32 | Cn1c(-c2ccc(F)cc2)cnc1NCc1ccc(C#N)cc1 | -73.7
33 | Cc1cc(S(=O)(=O)NCC(c2ccc(F)cc2)N2CCN(C)CC2)ccc1F (stereo not drawn) | -68.4
34 | CN1CCN(c2ccc(NC(=O)c3ccc(-c4ccc(Cl)cc4)o3)cc2)CC1 | 11.5
35 | OC(c1ccc(Cl)cc1)C(O)c1nc2ccccc2[nH]1 (stereo not drawn) | -2.47
36 | Cc1oc(-c2cccc(Cl)c2)nc1CN1CCC(C(=O)N2CCN(c3ccccc3F)CC2)CC1 | -69.1
37 | Cc1cc(C)n(-c2nncn2/N=C/c2ccccc2F)n1 | 3.06
38 | COc1ccccc1NC(=S)N1CCC(C(=O)c2ccc(F)cc2)CC1 | -22.7
39 | COc1ccc(-c2nsc3c(N4CCCCC4C)ncnc23)cc1 (stereo not drawn) | 33.3
40 | O=C1c2ccccc2C(=O)c2c1cccc2N1CCCC1 | -14.3
41 | O=C(Cc1ccccc1)N/N=C/c1ccc(S(=O)(=O)[O-])o1 | 26.2
42 | O=c1[nH]c(=O)n(Cc2ccco2)c(O)c1C=NC1CCN(Cc2ccccc2)CC1 | -59.2
43 | CN1CCN(c2ccc(S(=O)(=O)N3CCCCC3)cc2NC(=O)/C=C/c2ccc(OC(F)F)cc2)CC1 | -39.2
44 | Brc1ccc(OCc2cn3ccccc3n2)cc1 | -7.75

Row | Compound | hERG current change (%, negative = inhibition) at 10uM [%]
45 | N#Cc1ccc(Oc2ccc(S(=O)(=O)N3CCCC3)cn2)cc1 | -35.8
46 | O=C(COc1ccc(Cl)cc1)Nc1ccc(CN2CCOCC2)cc1 | -39.6
47 | O=C(N/N=C/c1ccncc1)c1cc([N+](=O)[O-])cc([N+](=O)[O-])c1O | 4.15
48 | COc1ccc(-c2nnn(Cc3nc(N)nc(N4CCCCC4)n3)n2)cc1 | -9.06
49 | O=C(NC1CC(=O)N(c2ccc(Cl)cc2)C1)C1CC1 (stereo not drawn) | -18.2
50 | CC(C)N(CC#CC(O)(c1ccccc1)c1ccccc1)CCO | -28.1
51 | CC(C)Nc1nnc(SCC(=O)Nc2ccc3c(c2)C(=O)c2ccccc2C3=O)s1 | -2.55
52 | CCCCCCn1c(CN2CCN(Cc3ccccc3)CC2)nc2c1c(=O)n(C)c(=O)n2C | -71.8
53 | Cc1c(C(=O)NCc2ccccc2CN2CCCC2)oc2c(F)cccc12 | -70.5
54 | COc1ccc(Cl)cc1S(=O)(=O)N1CCN=C1Cc1ccccc1 | -18.9
55 | Cc1ccc(C(=O)N/N=C\c2ccc(-c3ccc(Cl)c(Cl)c3)o2)cn1 | -44.9
56 | Cc1ccc(F)cc1NC(=O)CN1CCN(c2ccccn2)CC1 | -35.2
57 | COc1ccc(CCN2CC(C(=O)NCCc3ccc(F)cc3)CCC2=O)cc1 (stereo not drawn) | -22
58 | CCOC(=O)C1(C)/C(=N/Nc2cccc(Cl)c2)C(=O)C(=O)N1c1ccccc1 (stereo not drawn) | 6.3
59 | COCCn1c(C)cc2c(c1=O)C(c1ccco1)C(C#N)=C(N)O2 (stereo not drawn) | 12.7
60 | CCC(C)NC(=O)C1c2ccccc2C(=O)N1Cc1cc(OC)ccc1OC (stereo not drawn) | 9.25
61 | COc1ccc(C(=O)N(C)C2CCCN(Cc3ccccc3F)C2)cc1OC (stereo not drawn) | 11.1
62 | COc1ccc(CC(=O)Nc2c(C(=O)N3CCN(c4ncccn4)CC3)oc3ccccc23)cc1 | -63.7
63 | CN(C)C=O.Oc1cccc2c(NC(=S)Nc3ccc(OC(F)F)cc3)cccc12 | -49.5
64 | COC(=O)[C@@]1(Cc2ccccc2)C=C[C@@H](C)N1C(C)=O | 2.06
65 | CCOc1ccc(Br)cc1CNCc1cccnc1 | -10.2
66 | CN(C)S(=O)(=O)N1CCN(c2ccnc3cc(Cl)ccc23)CC1 | -76.2

Row | Compound | hERG current change (%, negative = inhibition) at 10uM [%]
67 | COc1ccc(N(C(=O)Cn2nnc(-c3ccccc3F)n2)C(C(=O)NCC2CCCO2)c2ccc(Cl)cc2)cc1 (stereo not drawn) | 22.6
68 | Cc1cccc(C)c1NC(=O)C1CCCN1S(=O)(=O)c1ccccc1 (stereo not drawn) | 4.4
69 | Cc1cccc(-c2noc(CNC(=O)COc3ccccc3C)n2)c1 | -1.88
70 | O=C1COc2ccc(C(=O)CSc3ccccc3C(=O)O)cc2N1 | 12.1
71 | CSc1ccccc1NC(=O)COc1ccc(Cl)cc1 | -17.5
72 | Cc1ccc(NC(=S)N(CCN(C)C)Cc2cccs2)cc1 | -19.3
73 | O=C(C1CCCN(S(=O)(=O)c2ccccc2)C1)N1CCN(c2ccc(F)cc2)CC1 (stereo not drawn) | -75.7
74 | C[C@]12CCC3C(CC[C@H]4CC(O)CC[C@]34C)C1CC/C2=N/O (stereo partly drawn) | 13.3
75 | COc1ccc(OCC(=O)N2CC3(C)CC2CC(C)(C)C3)cc1 (stereo not drawn) | -21.2
76 | CC(c1ccco1)N(C(=O)c1cccc(S(=O)(=O)N(C)C)c1)c1ccccn1 (stereo not drawn) | 16
77 | CN1CCN(NS(=O)(=O)c2ccc(Cl)cc2)CC1 | 19.4
78 | COc1ccc(C(=O)Nc2ccc3nc(N4CCCCC4)cc(C)c3c2)c(OC)c1 | 4.06
79 | Clc1ccc(-c2ncc3ccccn23)cc1 | -4.95
80 | COc1ccc2c(c1)CCc1c(C(=O)NCCCn3ccnc3)noc1-2 | -50.2
81 | CCN(CC)CCNC(=O)c1ccc(NC(=O)c2cc(-c3ccco3)nc3ccccc23)cc1 | -30.2
82 | CCC1Oc2ccc(C)cc2N(CC(=O)NCCC2=CCCCC2)C1=O (stereo not drawn) | -16
83 | COc1ccc(-c2csc(NC(=O)c3cccc(N4C(=O)CCC4=O)c3)n2)cc1OC | -1.68
84 | COc1ccc(C(=S)N2CCN(c3cccc(Cl)c3)CC2)c(OC)c1 | 3.25
85 | CC1(C)CC(=O)C(C(c2ccc(Br)cc2)C2C(=O)CC(C)(C)CC2=O)C(=O)C1 | 0.769
86 | O=C(/C(=C/O)N=Nc1ccccc1)c1ccncc1 | -12.1
87 | CCOc1cc(NS(=O)(=O)c2ccc(NC(C)=O)cc2)c(OCC)cc1NC(=O)C(C)C | 10.3
